# Experimental data reported in PubChem BioAssay AID624481 (The Scripps Research Institute Molecular Screening Center, 2012).
# Calls of active or inactive are those of the source. No stated cut-off is given here; in the data, active means inhibition above about 50%; inactive means the rest.
# Biological target: Prolyl endopeptidase-like (Mus musculus) (UniProt Q8C167)
# Assay: mouse PREPL enzyme inhibition by screening hits – biochemical, gel-based competitive ABPP, fluorescence, HTS hits, PREPL inhibitor project (AID 624481)
# Conditions: purified mouse PREPL, at 20 µM, active compounds read high
# Chain of Prolyl endopeptidase-like (Mus musculus) (Q8C167 whole entry, looked up): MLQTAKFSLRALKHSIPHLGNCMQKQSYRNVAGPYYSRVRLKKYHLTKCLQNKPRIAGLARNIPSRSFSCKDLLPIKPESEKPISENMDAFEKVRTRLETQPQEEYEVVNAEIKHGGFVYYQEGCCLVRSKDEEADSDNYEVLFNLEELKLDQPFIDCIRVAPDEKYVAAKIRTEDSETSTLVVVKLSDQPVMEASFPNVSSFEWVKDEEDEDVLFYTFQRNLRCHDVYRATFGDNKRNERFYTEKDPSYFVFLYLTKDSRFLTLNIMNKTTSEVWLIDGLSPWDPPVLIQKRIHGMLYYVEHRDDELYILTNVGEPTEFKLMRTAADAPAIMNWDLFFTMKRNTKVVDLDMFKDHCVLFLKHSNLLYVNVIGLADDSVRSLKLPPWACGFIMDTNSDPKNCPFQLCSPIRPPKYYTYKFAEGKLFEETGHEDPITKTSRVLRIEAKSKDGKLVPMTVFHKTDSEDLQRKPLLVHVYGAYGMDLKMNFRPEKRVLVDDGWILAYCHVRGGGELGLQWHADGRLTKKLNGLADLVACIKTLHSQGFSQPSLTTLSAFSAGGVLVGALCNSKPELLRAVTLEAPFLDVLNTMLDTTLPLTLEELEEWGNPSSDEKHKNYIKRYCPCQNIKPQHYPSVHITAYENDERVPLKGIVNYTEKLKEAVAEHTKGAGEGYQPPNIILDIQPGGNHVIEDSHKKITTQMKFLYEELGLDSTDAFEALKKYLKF
row,SMILES,inhibition
1,COc1ccc2cc1Oc1ccc(cc1)CC1c3c(cc(OC)c4c3Oc3cc5c(cc3O4)CCNC5C2)CCN1C (centres undefined),-113% (inactive)
2,CN(CC(=O)Nc1ccc(Cl)cc1)C(=O)c1cccc(S(=O)(=O)N2CCN(Cc3ccccc3)CC2)c1,1% (inactive)
3,COc1ccc(Cn2c(SCc3ccccc3C)nc3cc(OC)c(OC)cc3c2=N)cc1,52% (active)
4,CCN(CC)c1ccc2cc(C(N)=O)c(=NNC(=O)c3ccncc3)oc2c1,-14% (inactive)
5,CN(C)c1ccc(NC(=O)Cn2cc3c(n2)CCCC3)cc1,-22% (inactive)
6,Oc1c(CN2CCCCC2)cc(COCc2ccccc2)c2cccnc12,92% (active)
7,CN1CCN(c2ccc(NC(=O)COc3cccc4ccccc34)cc2)CC1,15% (inactive)
8,Cc1noc(C)c1S(=O)(=O)Nc1ccc2c(c1)C(=O)N([C@H](C)CO)C[C@H](C)[C@@H](CN(C)C(=O)Nc1ccc(C(F)(F)F)cc1)O2,-1% (inactive)
9,C#CCOCCOCCOCCNc1nc(N2CCN(C(=O)[C@H](Cc3cc4ccccc4[nH]3)n3cc([C@@H](N)CC(C)C)nn3)CC2)nc(N2CCN(C(=O)[C@H](Cc3cc4ccccc4[nH]3)n3cc([C@@H](N)CC(C)C)nn3)CC2)n1,-82% (inactive)
10,c1ccc(CNc2nc(-c3ccccn3)nc3ccccc23)cc1,-89% (inactive)
11,COc1ccc(C(=O)c2coc3ccc(O)c(CN4CCCC4)c23)cc1,-31% (inactive)
12,COc1ccc(C(CCNCc2ccc(N(C)C)cc2)c2ccccc2)cc1 (centres undefined),-124% (inactive)
13,COc1ccc(N2CCN(C(=O)c3cn(C4CCCC4)c(=O)c4c3c3ccccc3n4C)CC2)cc1,92% (active)
14,Cc1cc(C)c2nc(C)cc(NN=Cc3ccc(O)cc3)c2c1,-1% (inactive)
15,CC[C@@H](C)[C@@H]1CN([C@@H](CN2CCC[C@H]2CN2C(N)=NC[C@@H]2Cc2ccccc2)C(C)C)C(=N)N1CCCC1CCCC1,-104% (inactive)
16,CC(C)(C)n1cnc2cc(NCc3ccc(Br)cc3)ccc21,-12% (inactive)
17,CCC(=O)c1ccc2c(c1)N(CCCN(C)C)c1ccccc1S2,9% (inactive)

row,SMILES,inhibition
1,COc1ccc(C(=O)c2coc3ccc(O)c(CN4CCCCC4)c23)cc1,-53% (inactive)
2,Cc1ccccc1-c1ccc(Nc2ccc(N3CCOCC3)cc2)nn1,12% (inactive)
3,CC(C)Nc1ccc(Nc2ccnc3cc4ccccc4cc23)cc1,-11% (inactive)
4,COc1cc2c(cc1OC)C(Cc1ccc(O)c(Oc3ccc(C[C@H]4c5cc(OC)c(OC)cc5CCN4C)cc3)c1)N(C)CC2 (some centres undefined),66% (active)
5,CC(C)C[C@@H]1CN=C(N)N1C[C@@H]1CCCN1C[C@@H](C(C)C)N1C[C@@H](Cc2ccccc2)N(CCCC2CCCC2)C1=N,-52% (inactive)
6,COc1ccc(C2CC(c3cccc(C)c3)n3nc(N)nc3N2)cc1 (centres undefined),-50% (inactive)
7,C#CCOCCOCCOCCNc1nc(N2CCN(C(=O)[C@H](CCCCN)n3cc([C@@H](N)CC(C)C)nn3)CC2)nc(N2CCN(C(=O)[C@H](Cc3cc4ccccc4[nH]3)n3cc([C@@H](N)Cc4ccc(O)cc4)nn3)CC2)n1,-71% (inactive)
8,CCCCCCCCCCCCCCCC[N+](C)(C)CCN(Cc1ccc(OC)cc1)c1ncccn1,81% (active)
9,O=C(CSc1cccc(C(F)(F)F)c1)Nc1ccc(N2CCOCC2)cc1,-35% (inactive)
10,Oc1c(CN2CCCC2)cc(COCc2ccccc2)c2cccnc12,-64% (inactive)
11,COCCn1c(-c2ccc(Br)cc2)csc1=Nc1cccnc1,43% (inactive)
12,CC(=O)N1CCN(c2ccc(NCc3ccc(-c4ccc(Br)cc4)o3)cc2)CC1,-23% (inactive)
13,Nc1[nH]n2c(=O)c3c(nc2c1N=Nc1ccc(Cl)cc1)CCCC3,-12% (inactive)
14,C#CCOCCOCCOCCNc1nc(N2CCN(C(=O)CCCCCCCCCCNC(=O)[C@H](CCCCN)n3cc(CCO)nn3)CC2)nc(N2CCN(C(=O)CCCCCCCCCCNC(=O)[C@H](CCCN=C(N)N)n3cc(C[C@@H](C)CC)nn3)CC2)n1,-34% (inactive)
15,CCC(CO)[n+]1c(C)cc(/C=C2\Sc3ccccc3N2Cc2ccccc2)cc1C (centres undefined),-20% (inactive)
16,CCOc1ccc(Nc2nc(NCC3CCCO3)c3ccccc3n2)cc1 (centres undefined),12% (inactive)
17,CCC[C@@H](CN1CCC[C@H]1CN1C(N)=NC[C@H]1C(C)C)N1C[C@@H](Cc2ccccc2)N(CCCC2CCCC2)C1=N,-46% (inactive)
